Where “and” joins values, the source holds several entries; their conditions need not be identical. Identical values can stand only once. In all, about 5,500 compounds went through this assay and about 2,000 (36%) were called active. Roughly 18% stayed inconclusive and do not appear here. Rule as the data show it: active = normalized growth mostly below about 0.91 (no sharp cut-off); inconclusive = no clear call, values can overlap the other calls; inactive = mostly above about 0.92. This is one part of the list.
Experiment: chemical genetic growth profiling, strain panel (AID 1159580);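 also: tested at 20 µM; growth read once vehicle control cultures reached saturation at 30 °C; 1 = growth at the plate median or of vehicle wells; lower values mean less growth of the strain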
Conditions: S. cerevisiae deletion strains, growth OD

Measured: normalized growth

O=C(O[C@@H]1Cc2c(O)cc(O)cc2O[C@@H]1c1cc(O)c(O)c(O)c1)c1cc(O)c(O)c(O)c1
inactive: locus YBR021W, strain FUR4, stronger effect = lower value 1.01 | locus YBR171W, strain sec66, stronger effect = lower value 0.976 | locus YCL016C, strain dcc1, stronger effect = lower value 0.934 | locus YCL069W, strain vba3, stronger effect = lower value 0.94 | locus YCR088W, strain abp1, stronger effect = lower value 1.01 | locus YDL005C, strain med2, stronger effect = lower value 0.994 | locus YDL040C, strain nat1, stronger effect = lower value 0.979 | locus YDL185W, strain tfp1, stronger effect = lower value 0.994 | locus YDR001C, strain nth1, stronger effect = lower value 1 | locus YDR101C, strain arx1, stronger effect = lower value 0.966 | locus YDR159W, strain sac3, stronger effect = lower value 1.02 | locus YDR195W, strain ref2 0.905 | locus YDR318W, strain mcm21, stronger effect = lower value 0.951 | locus YDR392W, strain spt3, stronger effect = lower value 0.931 | locus YEL061C, strain CIN8 (second series), stronger effect = lower value 0.982 | locus YER016W, strain bim1, stronger effect = lower value 0.978 | locus YER110C, stronger effect = lower value 1.03 | locus YER155C, strain BEM2 (second series), stronger effect = lower value 0.893 | locus YER155C, strain BEM2, stronger effect = lower value 0.955 | locus YGL078C, strain dbp3, stronger effect = lower value 1.01 | locus YGL167C, strain pmr1, stronger effect = lower value 0.981 | locus YGL227W, strain vid30, stronger effect = lower value 1.02 | locus YGL240W, strain doc1, stronger effect = lower value 0.961 | locus YGR078C, strain PAC10, stronger effect = lower value 0.865 | locus YGR252W, strain gcn5, stronger effect = lower value 0.864 | locus YHR079C, strain IRE1 (second series), stronger effect = lower value 0.999 | locus YHR079C, strain IRE1, stronger effect = lower value 1.03 | locus YHR094C, strain hxt1, stronger effect = lower value 1.01 | locus YIL125W, strain kgd1, stronger effect = lower value 1 | locus YIR030C, strain dcg1, stronger effect = lower value 0.999 | locus YJL092W, strain hpr5, stronger effect = lower value 0.986 | locus YJL115W, strain asf1, stronger effect = lower value 0.988 | locus YJL129C, strain trk1, stronger effect = lower value 1.02 | locus YJL154C, strain vps35, stronger effect = lower value 0.992 | locus YJL168C, strain set2, stronger effect = lower value 0.998 | locus YJR066W, strain TOR1, stronger effect = lower value 0.936 | locus YKL009W, strain mrt4, stronger effect = lower value 1.04 | locus YKL068W, stronger effect = lower value 1 | locus YKL085W, strain MDH1 (second series), stronger effect = lower value 1.01 | locus YKL085W, strain MDH1, stronger effect = lower value 1.01 | locus YKL160W, strain elf1, stronger effect = lower value 0.936 | locus YKR001C, strain vps1, stronger effect = lower value 0.914 | locus YKR026C, strain gcn3, stronger effect = lower value 0.998 | locus YKR091W, strain srl3, stronger effect = lower value 0.996 | locus YLL041C, strain sdh2, stronger effect = lower value 0.962 | locus YLR102C, strain apc9, stronger effect = lower value 1.04 | locus YLR113W, strain HOG1, stronger effect = lower value 1.06 | locus YLR262C, strain YPT6, stronger effect = lower value 0.664 | locus YLR384C, strain iki3, stronger effect = lower value 0.94 | locus YML032C, strain rad52, stronger effect = lower value 1.01 | locus YML120C, strain ndi1, stronger effect = lower value 0.967 | locus YML124C, strain tub3, stronger effect = lower value 1 | locus YMR078C, strain ctf18, stronger effect = lower value 1.01 | locus YMR125W, strain sto1, stronger effect = lower value 1.07 | locus YMR129W, stronger effect = lower value 0.973 | locus YNL183C, strain NPR1, stronger effect = lower value 0.968 | locus YNL248C, strain rpa49, stronger effect = lower value 0.952 | locus YNL250W, strain rad50, stronger effect = lower value 1.02 | locus YNL271C, strain bni1, stronger effect = lower value 1 | locus YNL298W, strain CLA4, stronger effect = lower value 1 | locus YNL307C, strain MCK1, stronger effect = lower value 0.99 | locus YNL322C, strain KRE1 (second series), stronger effect = lower value 1.04 | locus YNR049C, strain mso1, stronger effect = lower value 0.986 | locus YOL012C, strain htz1 0.219 | locus YOL147C, strain pex11, stronger effect = lower value 0.97 | locus YOR136W, strain idh2, stronger effect = lower value 0.966 | locus YOR144C, strain elg1, stronger effect = lower value 0.971 | locus YOR231W, strain MKK1, stronger effect = lower value 1.02 | locus YOR290C, strain snf2, stronger effect = lower value 0.894 | locus YOR316C, strain cot1, stronger effect = lower value 1.02 | locus YPL078C, strain atp4, stronger effect = lower value 0.947 | locus YPL240C, strain hsp82, stronger effect = lower value 0.98 | locus YPL256C, strain CLN2, stronger effect = lower value 1.05 | locus YPR119W, strain clb2, stronger effect = lower value 1.02 | locus YPR141C, strain kar3, stronger effect = lower value 0.995 | locus YPR163C, strain tif3, stronger effect = lower value 1.01 | locus YPR167C, strain met16, stronger effect = lower value 0.951
0.148 (active) and 1.01 (inactive): locus YJL095W, strain BCK1, stronger effect = lower value
0.798 (active) and 1.02 (inactive): locus YHR030C, strain SLT2, stronger effect = lower value
active: locus YAL021C, strain ccr4, stronger effect = lower value 0.284 | locus YAL026C, strain drs2, stronger effect = lower value 0.781 | locus YAL030W, strain snc1, stronger effect = lower value 0.874 | locus YBL061C, strain skt5, stronger effect = lower value 0.77 | locus YBR009C, strain hhf1, stronger effect = lower value 0.823 | locus YBR023C, strain chs3, stronger effect = lower value 0.746 | locus YBR229C, strain ROT2, stronger effect = lower value 0.889 | locus YBR231C, strain swc5, stronger effect = lower value 0.688 | locus YBR279W, strain paf1, stronger effect = lower value 0.821 | locus YCL011C, strain gbp2, stronger effect = lower value 0.855 | locus YCL029C, strain bik1, stronger effect = lower value 0.866 | locus YCL061C, strain MRC1, stronger effect = lower value 0.913 | locus YDL035C, strain GPR1, stronger effect = lower value 0.333 | locus YDL074C, strain BRE1, stronger effect = lower value 0.576 | locus YDL101C, strain DUN1, stronger effect = lower value 0.385 | locus YDL192W, strain arf1, stronger effect = lower value 0.872 | locus YDR069C, strain doa4, stronger effect = lower value 0.413 | locus YDR137W, strain rgp1, stronger effect = lower value 0.839 | locus YDR162C, strain NBP2, stronger effect = lower value 0.14 | locus YDR297W, strain sur2, stronger effect = lower value 0.832 | locus YDR334W, strain swr1, stronger effect = lower value 0.837 | locus YDR335W, strain msn5, stronger effect = lower value 0.879 | locus YDR388W, stronger effect = lower value 0.929 | locus YDR502C, strain sam2, stronger effect = lower value 0.855 | locus YEL003W, strain gim4, stronger effect = lower value 0.85 | locus YEL037C, strain rad23, stronger effect = lower value 0.905 | locus YER015W, strain faa2, stronger effect = lower value 0.682 | locus YER111C, strain swi4, stronger effect = lower value 0.845 | locus YER167W, strain BCK2, stronger effect = lower value 0.801 | locus YFR010W, strain ubp6, stronger effect = lower value 0.865 | locus YGL086W, strain mad1, stronger effect = lower value 0.776 | locus YGL173C, strain kem1, stronger effect = lower value 0.567 | locus YGL248W, strain PDE1, stronger effect = lower value 0.536 | locus YGL253W, strain hxk2, stronger effect = lower value 0.794 | locus YGR135W, strain pre9, stronger effect = lower value 0.861 | locus YHR013C, strain ard1, stronger effect = lower value 0.663 | locus YHR027C, strain rpn1, stronger effect = lower value 0.52 | locus YHR129C, strain ARP1, stronger effect = lower value 0.586 | locus YHR142W, strain chs7, stronger effect = lower value 0.749 | locus YHR200W, strain rpn10, stronger effect = lower value 0.855 | locus YIL066C, strain RNR3, stronger effect = lower value 0.176 | locus YIL073C, strain SPO22, stronger effect = lower value 0.226 | locus YJL095W, strain BCK1 (second series), stronger effect = lower value 0.882 | locus YJL134W, strain LCB3, stronger effect = lower value 0.914 | locus YJL164C, strain tpk1, stronger effect = lower value 0.808 | locus YJL166W, strain qcr8, stronger effect = lower value 0.744 | locus YJL187C, strain SWE1 (second series), stronger effect = lower value 0.29 | locus YJL187C, strain SWE1, stronger effect = lower value 0.837 | locus YJR043C, strain POL32, stronger effect = lower value 0.317 | locus YJR075W, strain HOC1, stronger effect = lower value 0.704 | locus YKL190W, strain CNB1, stronger effect = lower value 0.26 | locus YLL001W, strain dnm1, stronger effect = lower value 0.897 | locus YLL026W, stronger effect = lower value 0.899 | locus YLR027C, strain aat2, stronger effect = lower value 0.829 | locus YLR039C, strain RIC1, stronger effect = lower value 0.331 | locus YLR058C, strain SHM2, stronger effect = lower value 0.373 | locus YLR221C, strain rsa3, stronger effect = lower value 0.87 | locus YLR258W, strain gsy2, stronger effect = lower value 0.898 | locus YLR262C, strain YPT6 (second series), stronger effect = lower value 0.835 | locus YLR268W, strain sec22, stronger effect = lower value 0.832 | locus YLR320W, strain mms22, stronger effect = lower value 0.877 | locus YLR330W, strain CHS5, stronger effect = lower value 0.776 | locus YLR342W, strain FKS1 (second series), stronger effect = lower value 0.297 | locus YLR342W, strain FKS1, stronger effect = lower value 0.649 | locus YLR357W, strain rsc2, stronger effect = lower value 0.704 | locus YLR370C, strain arc18, stronger effect = lower value 0.89 | locus YLR371W, strain rom2, stronger effect = lower value 0.677 | locus YLR418C, strain cdc73, stronger effect = lower value 0.625 | locus YML016C, strain PPZ1, stronger effect = lower value 0.114 | locus YMR058W, strain fet3, stronger effect = lower value 0.174 | locus YMR205C, strain PFK2, stronger effect = lower value 0.821 | locus YMR223W, strain ubp8, stronger effect = lower value 0.887 | locus YMR231W, strain pep5, stronger effect = lower value 0.496 | locus YMR307W, strain GAS1, stronger effect = lower value 0.429 | locus YNL067W, strain RPL9B, stronger effect = lower value 0.692 | locus YNL071W, strain lat1, stronger effect = lower value 0.878 | locus YNL128W, strain TEP1, stronger effect = lower value 0.13 | locus YNL153C, strain GIM3, stronger effect = lower value 0.665 | locus YNL209W, strain ssb2, stronger effect = lower value 0.44 | locus YNL233W, strain BNI4, stronger effect = lower value 0.651 | locus YNL322C, strain KRE1, stronger effect = lower value 0.26 | locus YNR052C, strain pop2, stronger effect = lower value 0.861 | locus YOL006C, strain TOP1, stronger effect = lower value 0.324 | locus YOR001W, strain rrp6, stronger effect = lower value 0.875 | locus YOR061W, strain CKA2, stronger effect = lower value 0.484 | locus YOR069W, strain VPS5, stronger effect = lower value 0.526 | locus YOR070C, strain gyp1, stronger effect = lower value 0.767 | locus YOR080W, strain dia2, stronger effect = lower value 0.754 | locus YOR083W, strain WHI5, stronger effect = lower value 0.882 | locus YOR106W, strain vam3, stronger effect = lower value 0.316 | locus YOR184W, strain ser1, stronger effect = lower value 0.808 | locus YOR265W, strain rbl2, stronger effect = lower value 0.912 | locus YOR270C, strain vph1, stronger effect = lower value 0.499 | locus YPL051W, strain arl3, stronger effect = lower value 0.539 | locus YPL055C, strain LGE1, stronger effect = lower value 0.249 | locus YPL106C, strain sse1, stronger effect = lower value 0.762 | locus YPL241C, strain CIN2, stronger effect = lower value 0.741 | strain wtn01, stronger effect = lower value 0.832

From PubChem BioAssay AID1159580 (chemical genetic matrix, 2015)
